This note sets out measurements from PubChem BioAssay (NCATS).

Assay [1] deals with Voltage-gated inwardly rectifying potassium channel KCNH2 (Homo sapiens) (UniProt Q12809). Briefly: qHTS Assay for Small Molecule Inhibitors of the Human hERG Channel Activity (AID 588834).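 Also: top concentration of the series differs between compounds; % is scaled to controls: 0 for no effect and ±100 for the full control effect; lower thallium flux fluorescence means stronger hERG block; nearly all actives have a fitted effect of over 50% in size.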 The method in brief: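 Blockade is seen as reduced FluxOR thallium-flux fluorescence in U2OS cells expressing hERG from a BacMam construct, in Opti-MEM with 2% FCS. Concentration-response data fitted to the Hill equation for AC50.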
In general terms: Quantitative high-throughput screening tests each substance at several concentrations.

For assay [2], the target named is Luciferin 4-monooxygenase (Photinus pyralis) (UniProt P08659). Description: Biochemical firefly luciferase enzyme assay for NPC (AID 624030).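 Also: purified P. pyralis luciferase at 10 nM with luciferin and ATP substrate; 0% = DMSO and -100% = full luciferase inhibition by PTC124 control; nearly all actives have a fitted effect of over 70% in size.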 The method in brief: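 Direct inhibition of firefly luciferase enzyme (10 nM final, 50 mM Tris Acetate) assessed by luminescence within 5 minutes. Percent activity scaled between DMSO and PTC124 positive control, with concentration-effect curves classified by fit quality and response.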

Assay [3] in a line: S16 Schwann cell viability assay (CellTiter-Glo assay) (AID 624031). Also: nearly all actives have a fitted effect of over 70% in size. Also: potency is read from the fitted curve at half-maximal effect. The method in brief:
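Luminescent ATP read-out (CellTiter-Glo) after 24 h compound exposure of native S16 rat Schwann cells at 37 °C. Signals were normalized between cell-free wells and DMSO-treated cells, set as 0% activity.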
In general terms: Cellular ATP, detected with luciferase, serves as a proxy for viable cell number.

Assay [4] addresses Glutaminase kidney isoform, mitochondrial (Homo sapiens) (UniProt O94925). Briefly: qHTS for Inhibitors of Glutaminase (GLS): LOPAC Validation (AID 624146). Also: nearly all actives have a fitted effect of over 60% in size. Also: potency is read from the fitted curve at half-maximal effect. The essentials:
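Compounds were pin-transferred onto hKGA, after which L-glutamine (1 mM solution) and a detection mix of glutamate oxidase, HRP and Amplex Red were added. Initial and 30 min RT fluorescence reads were collected.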

Assay [5] is described as follows: qHTS of Trypanosoma Brucei Inhibitors: LOPAC Validation (AID 624147). Also: 0% is about no effect. The method in brief:
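Enzyme and substrate buffer are dispensed first and compound is pin-transferred. ADP at 130 uM final then starts the reaction, which runs 45 min at room temperature. Detection reagent is added for 10 min before luminescence is imaged.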

The nature of assay [6]: HTS Assay for Allosteric Antagonists of the Human D2 Dopamine Receptor: Hit Validation in HTRF (AID 624455).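 Also: stable D1 dopamine receptor cell line scored for blocking the D1 response; % is scaled to controls: 0 for no effect and ±100 for the full control effect.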 The essentials: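 First, antagonism was screened by calcium flux in a force-coupled, inducible Hek293 Trex D2 line challenged with EC80 dopamine. Hits then went into an HTRF assay in cells stably expressing D1, testing inhibition of the D1 response.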
For orientation: In TR-FRET formats the signal depends on donor and acceptor labels being close together.

The nature of assay [7]: S16 Schwann cell PMP22 intronic element firefly luciferase assay (AID 624032). Also: nearly all actives have a fitted effect of over 30% in size. Also: potency is read from the fitted curve at half-maximal effect. The essentials:
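Luciferase reporter of PMP22 intronic-element expression in stably transfected S16 rat Schwann cells, read by ONE-Glo luminescence after 24 h compound exposure at 37 C. Activity scaled between DMSO (0%) and positive-control PTC124; concentration-effect curves quality-classified.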

Assay [8] deals with Glucagon-like peptide 1 receptor (Homo sapiens) (UniProt P43220). Description: qHTS of GLP-1 Receptor Agonists: LOPAC Validation (AID 624148).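 Also: luminescence from a luciferase reporter switched on by cAMP.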 Also: potency is read from the fitted curve at half-maximal effect. The essentials: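 Agonism scored as increased luciferase luminescence driven by cAMP in HEK293 clones carrying GLP-1R. Cells settled 12 hours, received compound for 4-6 hr at 37 deg C, 5% CO2, and were read after 12 min detection reagent at RT.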

Assay [9] is described as follows: qHTS of Nrf2 Activators: LOPAC Validation (AID 624149). Also: 0% is about no effect. The method in brief: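 Luminescence read-out of ARE-luciferase activation: AREc32_Fluc cells treated with compounds for 24 hr at 37 deg C, then lysed with Steady-Glo for 30 min at room temperature before reading.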
A short description of assay [10]: S16 Schwann cell PMP22 intronic element beta-lactamase assay (AID 624044; calls by dose curve; also: potency is read from the fitted curve at half-maximal effect; nearly all actives have a fitted effect of over 15% in size). The method in brief: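 Rat S16 Schwann cells with beta-Lac driven by a PMP22 intronic element, compound-treated 24 h at 37 °C. LiveBLAzer FRET B/G read: 460 nm normalized to potassium clavulanate vs DMSO; 535 nm FRET as viability; concentration-effect curves classified.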
Assay [11] in a line: Cytotoxicity counterscreen for NFkB agonists and antagonists (AID 624476). Also: potency is read from the fitted curve at half-maximal effect.
Assay [12] is described as follows: qHTS Assay for Identification of Small Molecule Agonists for NFkB Signaling Pathway. (AID 624478).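 Also: compounds tested together with TNF alpha at its EC50 of 10 pM; 0% is about no effect.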 The method in brief:
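ME-180 cervical carcinoma, stable NFkB-RE beta-lactamase reporter; 1000 cells/well, overnight attachment; cpd + TNF alpha 10 pM final, 5 h 37 C; LiveBLAzer 2 h RT; FRET 460/530 nm, ex 405 nm.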

Assay [13] is described as follows: qHTS Assay for Identification of Small Molecule Antagonists for NFkB Signaling Pathway. (AID 624479; calls by dose curve;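 also: pathway stimulated with TNF alpha; potency is read from the fitted curve at half-maximal effect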).
Assay [14] addresses Tumor susceptibility gene 101 protein (Homo sapiens) (UniProt Q99816). Description: qHTS Assay for Iinhibitors of HIV-1 Budding by Blocking the Interaction of PTAP/TSG101: Hit Validation (AID 651600). Also: potency is read from the fitted curve at half-maximal effect; nearly all actives have a fitted effect of over 70% in size. The conditions noted are these: PTAP peptide/TSG101 UEV interaction, biochemical assay. The method in brief:
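Measuring PTAP–Tsg101 interaction by FP: protein at 10 uM and fluorescent peptide at 50 nM (final), buffer 10 mM HEPES pH 7.5 with 0.15 M NaCl, 3 mM EDTA, 0.1 mM TCEP, 0.01% Tween 20; 20 min incubation, r.t.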

Assay [15] is described as follows: Cell Proliferation Assay against the TMD8 Cell Line (AID 651645).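 Also: cells exposed to compound for 48 h before reading.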 The conditions noted are these: TMD8 DLBCL cell line proliferation/viability; at 46.1 µM (top of the series) unless noted. The method in brief: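 Cell viability of the ABC DLBCL line TMD8 is measured by CellTiter-Glo luminescence following a 48-hour incubation with compound. Percent activity uses DMSO as 100% and 9.2 uM bortezomib (final) as 0%.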

A short description of assay [16]: Cell Proliferation Assay against the HBL1 Cell Line (AID 651646).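 Also: cells exposed to compound for 48 h before reading.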 The conditions noted are these: HBL1 DLBCL cells; at 46.1 µM (top of the series) unless noted. The method in brief:
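Luminescent ATP read-out (CellTiter-Glo) after 48 h compound exposure of HBL1 cells at 37 °C; percent activity was scaled between DMSO as 100% and 9.2 uM bortezomib (final) as 0%.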

A short description of assay [17]: Cell Proliferation Assay against the TMD8 Cell Line (Caspase readout at 16 hrs) (AID 651712). Also: potency is read from the fitted curve at half-maximal effect. The essentials: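 Apoptotic response of TMD8 cells was judged from caspase 3/7 activation following a 16 hour compound incubation at 37 °C. Luminescent signal was converted to percent activity, with DMSO set as 0% and 9.2 uM final bortezomib as 100%.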
Assay [18] can be described thus: Cell Proliferation Assay against the TMD8 Cell Line (Caspase readout at 8 hrs) (AID 651713). Also: potency is read from the fitted curve at half-maximal effect. The essentials:
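Seed log-phase TMD8 cells, add compound by pin tool, incubate 8 h at 37C under 5% CO2, equilibrate to room temperature, add Caspase-Glo, wait 15 min, read luminescence; percent activity uses DMSO and 9.2 uM bortezomib controls.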

Inconclusive results are not listed. Calls of active or inactive are those of the source. Unless noted, calls follow the shape of the dose curve; as a rule, active = well fitted curve in the direction sought with a large enough effect; inconclusive = small, poorly fitted or top-dose-only effect, or another doubt; inactive = no such curve, though single readings can be large; an effect the other way counts as inactive or inconclusive.

Sequence of Glucagon-like peptide 1 receptor (Homo sapiens) (P43220 whole entry, looked up): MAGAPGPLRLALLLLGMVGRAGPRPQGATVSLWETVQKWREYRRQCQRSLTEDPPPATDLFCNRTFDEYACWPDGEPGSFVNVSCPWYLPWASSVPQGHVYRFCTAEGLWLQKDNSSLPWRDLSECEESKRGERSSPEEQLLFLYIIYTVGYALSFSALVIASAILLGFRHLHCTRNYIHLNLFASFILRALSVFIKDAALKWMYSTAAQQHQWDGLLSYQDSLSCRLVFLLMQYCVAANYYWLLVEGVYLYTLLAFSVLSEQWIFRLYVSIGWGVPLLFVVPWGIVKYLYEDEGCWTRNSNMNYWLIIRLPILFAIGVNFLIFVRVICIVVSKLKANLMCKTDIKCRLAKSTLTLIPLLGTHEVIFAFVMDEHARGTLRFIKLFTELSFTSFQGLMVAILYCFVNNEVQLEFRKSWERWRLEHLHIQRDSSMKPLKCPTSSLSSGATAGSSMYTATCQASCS
Sequence of Luciferin 4-monooxygenase (Photinus pyralis) (P08659 whole entry, looked up): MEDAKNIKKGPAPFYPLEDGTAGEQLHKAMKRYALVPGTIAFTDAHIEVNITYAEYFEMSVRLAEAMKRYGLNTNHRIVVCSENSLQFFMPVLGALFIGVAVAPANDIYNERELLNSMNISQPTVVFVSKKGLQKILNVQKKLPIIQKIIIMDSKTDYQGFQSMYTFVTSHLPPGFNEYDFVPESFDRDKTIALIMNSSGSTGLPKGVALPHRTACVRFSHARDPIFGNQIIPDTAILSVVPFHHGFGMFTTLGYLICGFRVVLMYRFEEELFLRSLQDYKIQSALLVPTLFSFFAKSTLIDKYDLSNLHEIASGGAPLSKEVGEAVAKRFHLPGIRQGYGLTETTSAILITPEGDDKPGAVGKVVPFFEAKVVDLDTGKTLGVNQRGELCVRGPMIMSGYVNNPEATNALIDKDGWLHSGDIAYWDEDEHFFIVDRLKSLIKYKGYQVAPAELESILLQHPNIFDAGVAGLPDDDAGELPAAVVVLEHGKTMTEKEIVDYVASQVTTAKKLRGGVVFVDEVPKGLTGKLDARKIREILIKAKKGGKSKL
Sequence of Glutaminase kidney isoform, mitochondrial (Homo sapiens) (O94925 whole entry, looked up, canonical isoform): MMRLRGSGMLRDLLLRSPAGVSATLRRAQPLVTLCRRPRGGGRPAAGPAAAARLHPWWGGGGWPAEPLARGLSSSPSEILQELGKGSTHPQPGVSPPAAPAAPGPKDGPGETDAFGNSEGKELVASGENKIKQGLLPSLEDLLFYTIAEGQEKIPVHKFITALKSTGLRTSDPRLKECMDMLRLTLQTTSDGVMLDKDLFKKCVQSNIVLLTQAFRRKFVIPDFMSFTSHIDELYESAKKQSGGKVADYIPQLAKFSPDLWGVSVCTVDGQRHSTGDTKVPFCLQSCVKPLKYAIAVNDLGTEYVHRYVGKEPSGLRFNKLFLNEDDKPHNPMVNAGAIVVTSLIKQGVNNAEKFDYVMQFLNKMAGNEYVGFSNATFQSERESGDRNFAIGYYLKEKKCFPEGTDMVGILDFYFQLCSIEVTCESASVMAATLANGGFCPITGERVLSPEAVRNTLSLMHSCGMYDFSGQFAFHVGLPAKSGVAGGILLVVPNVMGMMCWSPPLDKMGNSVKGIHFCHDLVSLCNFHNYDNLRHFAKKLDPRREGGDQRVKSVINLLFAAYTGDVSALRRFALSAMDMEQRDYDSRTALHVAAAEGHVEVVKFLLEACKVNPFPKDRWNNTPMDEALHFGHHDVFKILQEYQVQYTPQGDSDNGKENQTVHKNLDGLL
Sequence of Voltage-gated inwardly rectifying potassium channel KCNH2 (Homo sapiens) (Q12809 whole entry, looked up): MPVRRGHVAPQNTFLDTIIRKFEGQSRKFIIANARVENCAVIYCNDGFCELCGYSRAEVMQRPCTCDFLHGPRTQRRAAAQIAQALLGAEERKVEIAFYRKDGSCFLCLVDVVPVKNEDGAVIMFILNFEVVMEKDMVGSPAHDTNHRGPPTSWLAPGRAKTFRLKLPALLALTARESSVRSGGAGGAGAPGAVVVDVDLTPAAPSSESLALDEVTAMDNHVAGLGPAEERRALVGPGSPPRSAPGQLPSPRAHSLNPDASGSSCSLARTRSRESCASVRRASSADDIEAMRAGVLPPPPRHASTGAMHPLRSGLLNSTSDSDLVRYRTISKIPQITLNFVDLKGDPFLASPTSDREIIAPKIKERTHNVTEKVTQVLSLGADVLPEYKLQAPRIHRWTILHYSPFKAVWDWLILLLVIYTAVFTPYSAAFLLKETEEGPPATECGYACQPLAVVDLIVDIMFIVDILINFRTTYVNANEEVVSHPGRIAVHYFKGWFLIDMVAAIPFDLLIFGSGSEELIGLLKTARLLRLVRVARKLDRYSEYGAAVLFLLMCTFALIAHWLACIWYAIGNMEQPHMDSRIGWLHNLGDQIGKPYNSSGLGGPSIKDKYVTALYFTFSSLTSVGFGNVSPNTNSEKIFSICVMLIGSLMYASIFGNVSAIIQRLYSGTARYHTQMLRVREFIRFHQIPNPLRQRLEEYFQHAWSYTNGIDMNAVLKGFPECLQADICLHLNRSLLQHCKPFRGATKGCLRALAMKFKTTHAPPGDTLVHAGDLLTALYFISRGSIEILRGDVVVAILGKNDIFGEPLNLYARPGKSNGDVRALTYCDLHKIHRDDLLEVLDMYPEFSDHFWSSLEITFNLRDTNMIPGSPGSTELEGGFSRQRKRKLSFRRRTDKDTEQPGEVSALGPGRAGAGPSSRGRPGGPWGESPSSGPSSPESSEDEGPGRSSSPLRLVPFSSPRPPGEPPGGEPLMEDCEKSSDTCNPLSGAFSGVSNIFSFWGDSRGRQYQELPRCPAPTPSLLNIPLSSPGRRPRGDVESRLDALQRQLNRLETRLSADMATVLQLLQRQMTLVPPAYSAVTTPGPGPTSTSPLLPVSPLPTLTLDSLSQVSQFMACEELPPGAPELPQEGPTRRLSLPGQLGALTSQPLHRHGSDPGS
Sequence of Tumor susceptibility gene 101 protein (Homo sapiens) (Q99816 whole entry, looked up): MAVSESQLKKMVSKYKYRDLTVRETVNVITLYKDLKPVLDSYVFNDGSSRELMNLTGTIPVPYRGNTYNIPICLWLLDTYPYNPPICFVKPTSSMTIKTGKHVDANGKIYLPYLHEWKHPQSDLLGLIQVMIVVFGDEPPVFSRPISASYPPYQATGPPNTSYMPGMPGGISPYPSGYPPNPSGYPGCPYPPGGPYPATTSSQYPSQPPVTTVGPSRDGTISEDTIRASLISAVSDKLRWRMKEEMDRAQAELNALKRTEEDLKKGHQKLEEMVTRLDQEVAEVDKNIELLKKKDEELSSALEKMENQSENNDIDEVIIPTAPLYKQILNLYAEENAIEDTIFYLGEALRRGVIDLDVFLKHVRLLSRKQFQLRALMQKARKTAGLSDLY

With `COc1cc2c(c(OC)c1OC)-c1ccc(OC)c(=O)cc1[C@@H](NC(C)=O)CC2`, the Potency entry in assay [1], in [2], in assay [3], in assay [4], in assay [5] and in [6] was “inactive” in each case.
Turning to `CN1C(C(=O)Nc2ccccn2)=C(O)c2ccccc2S1(=O)=O`, the Potency result in assay [1], in assay [2], in [3], in [7], in [4] and in assay [5] was “inactive” in each case. Also, the Potency result in assay [8] and in assay [6] was “inactive” each time.
As for `CNCCCC12CCC(c3ccccc31)c1ccccc12`, the Potency entry in assay [2], in [4], in assay [5] and in [6] was “inactive” throughout. The Potency in [3] and in assay [7] was 32.2 µM (active) throughout.
Take `O=C1c2c(O)ccc(O)c2C(=O)c2c(NCCNCCO)ccc(NCCNCCO)c21`: the Potency result in [2], in assay [3] and in assay [5] was “inactive” each time. In addition, the figures for the Potency in assay [7] and in assay [4] were 0.346 µM (active) and 3.55 µM (active), respectively. Besides, the outcome in assay [9] was inactive.
In the case of `CC1COc2c(N3CCN(C)CC3)c(F)cc3c(=O)c(C(=O)O)cn1c23` (stereo not given), the Potency result in [1], in assay [4], in assay [5], in assay [8] and in assay [6] was “inactive” throughout. The call in [9] was inactive.
As to `CN1C2CCC1CC(OC(=O)C(CO)c1ccccc1)C2` (stereo not given), the Potency result in assay [4], in assay [5] and in assay [6] was “inactive” each time. In assay [9], the call was inactive.
On to `NC(CO)C(=O)NNCc1ccc(O)c(O)c1O` (stereo not given), for which the Potency entry in [1], in [5] and in [6] was “inactive” throughout.
In the case of `CCCCc1oc2ccccc2c1C(=O)c1cc(I)c(OCCN(CC)CC)c(I)c1`, the Potency entry in assay [2], in assay [4], in [5], in [8] and in assay [6] was “inactive” in each case. Moreover, the Potency in assay [3] is 32.2 µM (active); in [7] it was 28.7 µM (active). The call in assay [9] was inactive.
In the case of `CC[C@@]1(O)C(=O)OCc2c1cc1n(c2=O)Cc2cc3c(CN(C)C)c(O)ccc3nc2-1`, in assay [2], the Potency result is “inactive”. Besides, the Potency is 0.51 µM (active) in assay [7]; 15.8 µM (active) in assay [10]; 0.0235 µM (active) in assay [11]; 5.95 µM (active) in assay [13]; 6.51 µM (active) in assay [14]; 0.0074 µM (active) in assay [17]. Moreover, the Potency in assay [18] is 1.48 µM (active). Besides, the result in assay [12] was inactive. Also, the viability (% of control) in assay [15] was found to be 4.59%. The viability, percent of control in assay [16] amounted to 33.6%.
For the compound `CN1CCC(=C2c3ccccc3C=Cc3ccccc32)CC1`, the Potency entry in assay [2], in [4], in assay [5] and in assay [6] was “inactive” in each case.
Take `COc1ccc(C2CNC(=O)C2)cc1OC1CCCC1` (stereo not given): the Potency result in assay [1], in assay [4], in [5] and in assay [6] was “inactive” in each case. For the same compound, the Potency in assay [8] is 0.0461 µM (active).
With `CCc1cccc2c3c([nH]c12)C(CC)(CC(=O)O)OCC3` (stereo not given), the Potency result in [1], in assay [4], in [5], in assay [8] and in assay [6] was “inactive” in each case.
In the case of `Cc1cnc(C(=O)NCCc2ccc(S(=O)(=O)NC(=O)NC3CCCCC3)cc2)cn1`, the Potency entry in [2], in assay [3], in [7], in assay [5], in assay [8] and in [6] was “inactive” throughout.
For the compound `Cc1cc(C(C)(C)C)cc(C)c1CC1=NCCN1`, the Potency result in assay [2], in [3], in assay [7], in [4], in assay [5] and in assay [8] was “inactive” in each case. Further, in [6], the Potency entry was “inactive”.
Consider `Cc1ccccc1N1C(=O)c2cc(S(N)(=O)=O)c(Cl)cc2NC1C` (stereo not given), for which the Potency entry in assay [2], in assay [4], in [5], in [8] and in [6] was “inactive” each time.
